{"source": "PubChem BioAssay AID686979", "about": "(National Center for Advancing Translational Sciences (NCATS), 2013)", "note": "Several values for one entry are separate records, joined by “and”; a condition that tells them apart may be missing. Equal values may be shown once. The whole screen tested about 420,000 compounds, of which about 50,000 (12%) were called active. Roughly 26% stayed inconclusive and do not appear here. The sample holds actives, similar compounds and a random draw of the others, so the mix is not that of the screen. Values without a mark were called inactive. Calls follow the shape of the dose curve; as a rule, active = well fitted inhibition curve with a large enough effect; inconclusive = small, poorly fitted or top-dose-only effect; inactive = flat fitted curve, though single readings scatter. % is scaled to controls: 0 for no effect and ±100 for the full control effect; potency is read from the fitted curve at half-maximal effect."}
{"assay": "qHTS for Inhibitors of human tyrosyl-DNA phosphodiesterase 1 (TDP1): qHTS in cells in presence of CPT; also: nearly all actives have a fitted effect of over 55% in size", "details": "chicken DT40 Tdp1-/-;hTDP1 cells + 20 nM CPT, ATP luminescence, 48 h; series mostly up to 46.2 µM; activity change, negative = growth inhibition: at the top concentration", "from_the_text": "Human tyrosyl-DNA phosphodiesterase 1 (TDP1) is a novel repair gene, and we propose to use it as a new target for anticancer drug development. TDP1 is not an essential protein, but under treatment with topoisomerase I poison (camptothecin: CPT), TDP1 works as a critical factor for cell survival. To directly identify novel TDP1 inhibitors active in a cellular environment, we have knocked-out the Tdp1 gene in chicken DT40 cells (Tdp1-/-) and generated a complemented counterpart cells that contains a stable transfection of the human TDP1 gene (Tdp1-/-;hTDP1 cells). For the primary screen, Tdp1-/-;hTDP1 cells will be exposed to small molecules in the presence or absence of CPT, and their growth kinetics will be evaluated after 48 hours by measuring ATP activity. […] The hit compounds will then be evaluated in the presence or absence of CPT using Tdp1-/- cells. […] In tertiary assays, biochemical gel-based assays will be used to assess whether the hit compounds specifically target TDP1. To this end, we have screened this cell line against the MLSMR in two primary screens. In one screen we add CPT and in the other we screen in the absence of CPT; this AID represents the screen where CPT was present. NIH Chemical Genomics Center [NCGC] NIH Molecular Libraries Probe Centers Network [MLPCN] MLPCN Grant: MH095538 Assay Submitter (PI): Yves Pommier, NCI\nDT40-hTDP1 cells with 20 nM Camptothecin (add 20 microL of 1 mM CPT stock in 1 L of cell culture medium) were dispensed at 400 cells/5microL/well in tissue culture treated 1536-well white wall/solid bottom assay plates (Greiner Bio-One North America, NC, U.S.A.) using a Multidrop Combi 8 channel dispenser (Thermo Fisher, Waltham, MA, USA). 23 nL compounds and controls were transferred using the pin tool (Kalypsys, San Diego, CA, USA) to the assay plates. The assay plates were then incubated at 37 masculineC for a minimum 48 hr. Three microL of Cell Titer Glo solution was added to the plates and incubated at RT in dark for 30 min. Luminescence was read using ViewLux (Perkin Elmer) with 1 sec exposure slow speed, high gain and 2x binning.", "units": {"activity change, negative = growth inhibition": "%"}}
{"smiles": "COc1cc(C(O)c2nc(-c3cccc(C(=O)O)c3)cs2)ccc1F", "note": "(configuration not stated)", "Potency": "inactive"}
{"smiles": "Cc1c(CCOC(=O)CC23CC4CC(CC(C)(C4)C2)C3)sc[n+]1Cc1ccc([N+](=O)[O-])cc1", "Potency": "18.4 µM (active)"}
{"smiles": "Cc1cccc(OCC(=O)N(Cc2ccc(C(C)C)cc2)Cc2ccco2)c1C", "Potency": "16.4 µM (active)"}
{"smiles": "COC(=O)c1ccc(COc2ccc(C#N)cc2)o1", "activity change, negative = growth inhibition": -0.114}
{"smiles": "C[C@H](CO)N1C[C@H](C)[C@H](CN(C)C(=O)c2ccncc2)OCc2ccccc2-c2c(n(C)c3ccccc23)C1=O", "activity change, negative = growth inhibition": -22.7}
{"smiles": "Cc1ccc(NC(=O)CSc2nnc(COc3ccccc3C)o2)cc1", "activity change, negative = growth inhibition": -0.121}
{"smiles": "CN(CC(=O)NCc1ccncc1)S(=O)(=O)c1ccc(Br)cc1", "activity change, negative = growth inhibition": -6.71}
{"smiles": "O=C(N/N=C\\c1ccc(Br)cc1)c1ccc(Cn2cccn2)o1", "activity change, negative = growth inhibition": -10.9}
{"smiles": "CCNC(=O)CC1C(=O)N(c2ccc(F)cc2)C(=O)N1Cc1ccc(C)cc1", "note": "(configuration not stated)", "activity change, negative = growth inhibition": -0.743}
{"smiles": "COc1cc(OC)c(C(=S)N2CCCC2)cc1OC", "activity change, negative = growth inhibition": -22}
{"smiles": "COc1ccc(N2CCN(C(=O)c3cccs3)CC2)cc1", "activity change, negative = growth inhibition": -13.7}
{"smiles": "O=C1[C@H]2[C@@H](c3ccc(C(F)(F)F)cc3)N[C@]3(CCCN(Cc4ccc(Br)cc4)C3=O)[C@H]2C(=O)N1Cc1ccccc1", "activity change, negative = growth inhibition": -21.3}
{"smiles": "Cc1ccc2nc(CN3CCN(S(=O)(=O)c4ccc(C)c(C)c4)CC3)oc2c1", "activity change, negative = growth inhibition": -22.4}
{"smiles": "CCOc1ccc(CCNC(=O)COC(=O)CCS(=O)(=O)c2ccc(C)cc2)cc1OCC", "activity change, negative = growth inhibition": -9.18}
{"smiles": "COc1ccc(CNC(=O)CN2C(=O)NC3(CCCc4sccc43)C2=O)cc1", "note": "(configuration not stated)", "activity change, negative = growth inhibition": 6.22}
{"smiles": "Cn1c(N)c(C(=O)COC(=O)c2ccccc2NCc2ccco2)c(=O)n(C)c1=O", "activity change, negative = growth inhibition": -11.2}
{"smiles": "Cc1ccc(Nc2c(-c3ccc(C)s3)nc3ccccn23)cc1", "Potency": "16.4 µM (active) and 20 µM (active)"}
{"smiles": "COc1ccc(CN2CN(C3CCCC3)CSC2=S)cc1", "Potency": "5.17 µM (active)"}
{"smiles": "CC(=O)OC1CCC2(O)CC1(C)CCC1C2CC1(C)C", "note": "(configuration not stated)", "activity change, negative = growth inhibition": -0.352}
{"smiles": "CCC(C)CCN1CCN=C1N(C)C", "note": "(configuration not stated)", "activity change, negative = growth inhibition": -8.01}
{"smiles": "N[C@H]1CN(c2c(F)cc3c(=O)c(C(=O)O)cn(C4C[C@H]4F)c3c2Cl)CC12CC2", "note": "(some centres not stated)", "activity change, negative = growth inhibition": -5.28}
{"smiles": "O=C(NNC1=NCCC1)c1cccc(S(=O)(=O)N2CCCCC2)c1", "activity change, negative = growth inhibition": -3.42}
{"smiles": "O=C(c1cc(C(F)(F)F)cc(C(F)(F)F)c1)N1CCC[C@@]2(CCN(c3ccccn3)C2)C1", "Potency": "16.4 µM (active)"}
{"smiles": "CC1(C(=O)O)CCN1C(=O)/C=C/c1ccccc1", "note": "(configuration not stated)", "activity change, negative = growth inhibition": -1.88}
{"smiles": "CCOc1ccc(NS(=O)(=O)c2ccc(C(=O)NCC(c3ccccc3OC)N3CCCC3)cc2)cc1", "note": "(configuration not stated)", "Potency": "29.1 µM (active)"}
{"smiles": "Cc1c(NC(=O)Nc2ccc(F)c(Cl)c2)c(=O)n(-c2ccccc2)n1C", "activity change, negative = growth inhibition": -2.31}
{"smiles": "CCn1c(N)c(Br)c(=O)[nH]c1=O", "activity change, negative = growth inhibition": -19.5}
{"smiles": "COc1ccc(-c2csc(NC(=O)CCCc3cccs3)n2)cc1", "activity change, negative = growth inhibition": -23.6}
{"smiles": "CC(=O)C1C(c2ccc(Cl)cc2)NC(=O)NC1(O)C(F)(F)F", "note": "(configuration not stated)", "activity change, negative = growth inhibition": 13.5}
{"smiles": "O=S(=O)(Cc1nnnn1-c1ccc(Br)cc1)c1ccc(F)cc1", "activity change, negative = growth inhibition": -16.3}
{"smiles": "O=C(COC(=O)Cc1ccc(Cl)cc1Cl)NCc1ccco1", "activity change, negative = growth inhibition": -8.95}
{"smiles": "NNC(=O)c1oc2nc(-c3ccccc3)cc(-c3ccco3)c2c1N", "activity change, negative = growth inhibition": -7.63}
{"smiles": "C/C(=N/OC(=O)c1ccc(Br)cc1)c1ccc(C)cc1", "activity change, negative = growth inhibition": 9.68}
{"smiles": "Cc1ccc2c(NC(=O)C3CC3)cccc2n1", "activity change, negative = growth inhibition": -3.12}
{"smiles": "Cc1cc(OCc2ccc(C(=O)Nc3ccc(C(=O)O)cc3)o2)ccc1Cl", "activity change, negative = growth inhibition": 2.87}
{"smiles": "Cc1cccc(OCC(=O)NCC(=O)N/N=C/c2ccc(N(C)C)cc2)c1", "activity change, negative = growth inhibition": -7.65}
{"smiles": "Nc1ccn(CC(=O)N2CCN(c3ccccn3)CC2)c(=O)n1", "activity change, negative = growth inhibition": 9.16}
{"smiles": "O=C(c1cnccn1)N1CCN(S(=O)(=O)c2cccc(Cl)c2)CC1", "activity change, negative = growth inhibition": -5.64}
{"smiles": "O=C(N/N=C/c1cccnc1)c1cc2ccccc2cc1O", "activity change, negative = growth inhibition": -19.2}
{"smiles": "Cc1ccccc1S(=O)(=O)NC(=O)C1(C)CCN1C(=O)C1(c2ccc(Cl)cc2)CC1", "note": "(configuration not stated)", "activity change, negative = growth inhibition": -23.7}
{"smiles": "C=CCN1C(=NC(=O)COc2ccccc2)SC2CS(=O)(=O)CC21", "note": "(configuration not stated)", "activity change, negative = growth inhibition": -2.8}
{"smiles": "CCCCCc1c(-c2cccc(Br)c2)ncn1CCc1ccccc1OC", "Potency": "11.6 µM (active)"}
{"smiles": "COc1ccccc1N1CCN(c2ncnc3sc(C)c(-c4ccccc4)c23)CC1", "Potency": "23.1 µM (active)"}
{"smiles": "COc1ccc(NC(=O)c2cc3cc(C)ccc3n2C)cc1", "activity change, negative = growth inhibition": -22.3}
{"smiles": "C/C(=N\\Nc1nc(N2CCOCC2)nc(N2CCOCC2)n1)c1ccc([N+](=O)[O-])cc1", "activity change, negative = growth inhibition": 9.59}
{"smiles": "CN(C)c1ccc(/C=N\\S(=O)(=O)c2ccccc2)cc1", "activity change, negative = growth inhibition": -8.74}
{"smiles": "Cc1ccc(S(=O)(=O)NCC2CCC(C(=O)N3CCOCC3)CC2)cc1", "note": "(configuration not stated)", "activity change, negative = growth inhibition": 11.6}
{"smiles": "Cc1ccsc1/C=N/n1c(=S)[nH]nc(C)c1=O", "Potency": "16.4 µM (active)"}
{"smiles": "C=CCn1nc(-c2ccccc2)c2c(C)onc2c1=O", "activity change, negative = growth inhibition": 8.61}
{"smiles": "Cc1nnc(SCC(=O)Nc2ccc(S(=O)(=O)Nc3ccc(Cl)nn3)cc2)s1", "activity change, negative = growth inhibition": -11.3}
{"smiles": "CCc1nc2c(OCc3ccc(Cl)cc3Cl)cccn2c1N(C)C(=O)C(C)C", "Potency": "7.31 µM (active)"}
{"smiles": "Cc1ccc(N2C(=O)C(Cc3ccccc3)NC2=S)cc1", "note": "(configuration not stated)", "activity change, negative = growth inhibition": -29.4}
